# Source: PubChem BioAssay
# Where “and” joins values, the source holds several entries; their conditions need not be identical. Equal values may be shown once. Unmarked numbers belong to inactive results. Calls of active or inactive are those of the source.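 How the source made its calls: active means inhibition at or above 50% relative to wild type and mutant plate controls; inactive means inhibition below 50%.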
# Assay: inhibitors of Chlamydomonas gravitaxis, primary screen, whole organism, Chlamydomonas reinhardtii, WT vs cilia-less mutant, absorbance, 96-well (AID 463189);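 further: 0% = wild type cc124 cells in DMSO and 100% = ciliumless bld1 mutant cells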
# Settings: OD600 absorbance, 2 days, at 10 µM, active compounds read high
row,SMILES,inhibition
1,C[C@]12CC[C@H](O)CC1=CC[C@@H]1[C@@H]2CC[C@]2(C)C(=O)CC[C@@H]12,-2.3%
2,NCCc1c[nH]c2ccc(C(N)=O)cc12,4.98%
3,CCCCCCC(C)(C)c1ccc([C@@H]2C[C@H](O)CC[C@H]2CCCO)c(O)c1,-3.04%
4,NC(Cc1cc(O)c(O)cc1O)C(=O)O (stereo not drawn),-1.78%
5,N[C@@H](CCl)C(=O)O,3.95%
6,CCCN1CCC[C@H](c2cccc(O)c2)C1,0.621%
7,c1ccc2sc(C3(N4CCCCC4)CCCCC3)cc2c1,-0.941%
8,CNc1ccc2oc(C[C@H]3O[C@@]4(CC[C@H]3C)O[C@H]([C@H](C)C(=O)c3ccc[nH]3)[C@H](C)C[C@H]4C)nc2c1C(=O)O,84.5% (active)
9,CCCN1CCO[C@@H]2c3cc(O)ccc3OC[C@H]21,3.37% and -1.05%
10,COc1ccc2c(c1O)-c1cccc3c1[C@@H](C2)N(C)CC3,6.42%
11,CCCN1CCc2cc(O)cc3c2[C@H]1Cc1ccc(O)c(O)c1-3,0.25%
12,CC(N)[C@H](O)c1ccc(O)c(O)c1 (stereo partly drawn),1.5%
13,NCCc1c[nH]c2ccc(O)cc12,-4.38%
14,C#CCN(C)[C@@H](C)Cc1ccccc1,7.92%
15,COc1cc(C[C@@H](C)N)c(OC)cc1I,-7.2%
16,CCCN(CCC)[C@H]1CCc2c(F)ccc(O)c2C1,-6.79%
17,NC(Cc1ccc(N(CCCl)CCCl)cc1)C(=O)O (stereo not drawn),3.86%
18,CC(N)Cc1c[nH]c2ccc(O)cc12 (stereo not drawn),7.26%
19,c1ccc2cc(CC3=NCCN3)ccc2c1,1.93%

row,SMILES,inhibition
1,CCN(CC)C(=O)N[C@H]1C=C2c3cccc4[nH]cc(c34)C[C@H]2N(C)C1,8.76%
2,CC(C)(O)[C@@H]1[C@H]2OC(=O)[C@@H]1[C@]1(O)C[C@H]3O[C@]34C(=O)O[C@H]2[C@]14C (tested in a mixture with another compound),-1.93%
3,CCS(=O)(=O)Nc1cccc(C(=C2CCCCC2)c2cnc[nH]2)c1,2.69%
4,Clc1ccc(N2CC3CCC(C2)N3)nn1,1.03%
5,CC(N)C(=O)OC(C)(C)Cc1ccc(Cl)cc1 (stereo not drawn),-6.83%
6,O=C(O)c1nn(Cc2ccc(Cl)cc2Cl)c2ccccc12,-0.768%
7,CCc1c(C(=O)OC)ncc2[nH]c3cc(OC)c(OC)cc3c12,1.73%
8,O=C1C=CC(=O)C=C1,-11.2%
9,Cc1nc(-c2ccc(-c3ccc(C(=O)N4CCc5cc6c(cc54)C4(CCN(C)CC4)CO6)cc3)c(C)c2)no1,141% (active)
10,COc1cc(CCN)ccc1O,2.21%
11,CC1=NN=C(c2ccc(N)cc2)c2cc3c(cc2C1)OCO3,-2.8%
12,N#CC(=Cc1ccc(O)c(O)c1)C(N)=S,10.3%
13,COC(=O)C1=CCCN(C)C1,-3.75%
14,CC(N)c1cccc(Cl)c1Cl (stereo not drawn),-4.86%
15,CP(=O)(O)C1=CCNCC1,10%
16,CC1Cc2cc3c(cc2C(c2ccc(N)cc2)=NN1)OCO3 (stereo not drawn),0.595%
17,C[C@H](Cc1ccc2c(c1)OC(C(=O)O)(C(=O)O)O2)NC[C@H](O)c1cccc(Cl)c1,1.22%
18,COc1ccc(CCN)cc1O,4.96%
19,Cc1sc2ccccc2c1CC1=NCCN1,20.7%
